Test results reported in the supplement of paper PMC10338343.
± gives the standard deviation.

Tested on: EfPiwi piRISC loaded with piRNA #1 (26 nt)
Assay: pre-steady-state target cleavage rate (min^-1); auxiliary factor: 500 nM Ephydatia muelleri Gtsf1; guide: piRNA #1 5'p-UGAGGUAGUAGGUUGUAUAGUAUCCA; MIWI and MILI are mouse PIWI proteins and EfPiwi is from a freshwater sponge; tags in brackets are library labels; higher = faster piRNA-guided slicing of the target
In short: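 Reactions were run for 0–8 or 0–960 min at 33 °C in HEPES–potassium acetate buffer, combining 1 nM active affinity-purified piRISC with one synthetic guide, […] transcribed, DNA-blocked target RNA library and, in some cases, 500 nM GTSF1 partner protein. Sequencing of uncleaved targets followed, with normalisation to depth and to weakly complementary targets. Three trials were pooled, k3 was capped at 0.0001 min^-1, and the pre-steady-state cleavage rate was taken from a burst-and-steady-state fit.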

Sequence | pre-steady-state target cleavage rate
GGAGAGGAAAGUAUACAACCUACUACCUCA | 0.00774 ± 0.0044
GGAGACCUAACUAUACAACCUACUACAUCA | 0.0146 ± 0.0083
GGAGUGGAUACUAUACAACCUACUACUCA | 0.00563 ± 0.0029
GGAGACCAUACUAUACAACCUACUACGACA | 0.00532 ± 0.0028
GGAGACCUCACUAUACAACCUACUACCUCA | 0.0184 ± 0.0086
GGAGACCUAACUAUACAACAUACUACCUCA | 0.00659 ± 0.0046
GGAGAGGAUACUAUACAACGUACUACGUCA | 0.00349 ± 0.0018
GGAGACGAUAGAUUACAACCUACUACCUCA | 0.00662 ± 0.0047
GGAGACCAUAGAAUACAACCUACUACCUCA | 0.00684 ± 0.0033
GGAGACGAUACUAUACAACCUAGCUACCUCA | 0.00543 ± 0.0023
GGAGACGAACUAUACAACCUACUACCUCA | 0.0112 ± 0.0057
GGAGACCAUACUAUCACAACCUACUACCUCA | 0.0399 ± 0.014
GGAGAGGUUUCUAUACAACCUACUACCUCA | 0.00427 ± 0.004
GGAGAGGAUACUAUACAACCAUCUACCUCA | 0.0052 ± 0.002
GGAGAGGAUACUAUACAAGCUUCUACCUCA | 0.0045 ± 0.0024
GGAGACCUAACUAUACAACCUACUACCAGA | 0.00445 ± 0.0031
GGAGAGAUACUAUACAACCUACUACCUCA | 0.121 ± 0.054
GGAGACGAUACUAUACAACCUACUACGCUCA | 0.00415 ± 0.0014
GGAGACGAUACUAUACAACUUACUACCUCA | 0.0183 ± 0.0077
GGAGUGGAUAGUAUACAACCUAGUACCUCA | 0.00264 ± 0.0018

Sequence | pre-steady-state target cleavage rate
GGAGACCUUAGAAUACAACCUACUACCUCA | 0.00613 ± 0.0038
GGAGACGAUACUAUUCUACCUACUACCUCA | 0.00416 ± 0.0035
GGAGACCAUAUCUAUACAACCUACUACCUCA | 0.124 ± 0.051
GGAGAGGAUACUAUACAACCACUACCUCA | 0.00549 ± 0.0026
GGAGACCUUACUAUACCACCUACUACCUCA | 0.006 ± 0.003
GGAGACCAUACUAUACAACUUACUACCUCA | 0.00338 ± 0.0027
GGAGAGGCUACUAUACAACCUACUACCUCA | 0.0629 ± 0.022
GGAGAGGAUACAAUACAACGUACUACCUCA | 0.00326 ± 0.002
GGAGUGGAUACUAUAGAACCUACUACCUGA | 0.00222 ± 0.0011
GGAGAGGAUACUAUACAUCCAACUACCUCA | 0.00419 ± 0.0022
GGAGACCUAACUAUGCAACCUACUACCUCA | 0.00447 ± 0.0039
GGAGAGGAAACUAUACAACCUAGUACCUCA | 0.00323 ± 0.0013
GGAGACGAUACUAUACAACGCUACUACCUCA | 0.00969 ± 0.0037
GGAGAGGAUCUAUACAACCUACUACCUCA | 0.00612 ± 0.0048
GGAGAGGAUAGUAUACAACCUACUAGCUCA | 0.00348 ± 0.0023
GGAGACCAUAACUAUACAACCUACUACCUCA | 0.138 ± 0.043
GGAGAGGAUACUAUACAACCUACAACCACA | 0.00436 ± 0.0017
GGAGUGGUUACUAUACAACCAACUACCUCA | 0.0036 ± 0.0014
GGAGAGGAUACUAUACAACCUUCUACCACA | 0.00468 ± 0.0021
GGAGACCUAUCAAUACAACCUACUACCUCA | 0.00612 ± 0.0034
